Our source for the composite z-score, composite Z-score and z-score values is PubChem BioAssay.

In one assay the target is Albumin (Bos taurus) (UniProt P02769). Nature of the assay: compounds binding labelled BSA control protein – biochemical, small-molecule microarray, Alexa647 label, 635/667 nm fluorescence, artefact control for SMM control protein annotation, profiling panel (AID 1118).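 Note: score merges 667 nm emission intensity and signal-to-noise per printed compound spot.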 Particulars: BSA-A647 binding, fluorescence 635 nm, higher = more signal.
A short description of assay [1]: probe aXIP binding to arrayed compounds – biochemical, NeuroSMM set, 635/667 nm fluorescence, primary screen (AID 1119).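 Note: probe is the protein aXip251-270 applied at 1 µg/mL to compound-printed slides; binding of probe to printed compounds measured as 667 nm fluorescence plus signal to noise.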 The note with it: small-molecule microarray, higher = more signal, called active from +8 up or from −8 down.
Assay [2] is described as follows: probe aNOTCH3 binding on compound microarray – biochemical, small-molecule microarray, 635/667 nm fluorescence, primary screen (AID 1120).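 Note: probe is a biotin-tagged antibody raised against NOTCH3 rather than NOTCH3 protein; score merges spot fluorescence near 667 nm with spot signal to noise.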 Particulars: higher = more signal.
Assay [3] can be described thus: probe aNOTCH2 binding on compound microarray – biochemical, small-molecule microarray, 635/667 nm fluorescence, primary screen (AID 1121).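 Note: score merges feature fluorescence read at 667 nm with its signal to noise.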 The note with it: higher = more signal.
For assay [4], the target named is Carbonic anhydrase 2 (Homo sapiens) (UniProt P00918). Nature of the assay: compounds binding carbonic anhydrase 2 – biochemical, small-molecule microarray, Alexa647-labelled CAII, profiling panel (AID 1122). The note with it: CAII-A647 binding fluorescence, higher = more signal.
Assay [5] in a line: COS7 lysate on small-molecule microarray, probe aHis, 635 nm (AID 1123).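 Note: z-score combines 667nm fluorescence intensity with signal-to-noise per printed compound spot.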 The note with it: COS7 cell lysate, fluorescence, higher = more signal.
A short description of assay [6]: probe aLAP1 signal on lysate-treated microarray – cell lysate, small-molecule microarray, COS7 lysate, primary screen (AID 1124).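 Note: lysate comes from COS7 cells expressing LAP1 and is applied at 0.3 µg/mL; score merges spot fluorescence near 667 nm with signal-to-noise over triplicate slides.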 The note with it: probe aLAP1, fluorescence, higher = more signal.
The subject of another assay is Sam68 (KHDRBS1). Nature of the assay: compounds binding KHDRBS1 protein – biochemical, small-molecule microarray, 635 nm fluorescence, primary screen (AID 1125).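 Note: score merges 667 nm channel intensity with signal to noise over triplicate slides.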 Particulars: higher = more signal.
For assay [7], the system named is Chordin-like protein 2 (CHRDL2). Nature of the assay: compounds binding chordin-like 2 – biochemical, small-molecule microarray, 635 nm fluorescence, primary screen (AID 1126).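 Note: printed compound slides probed with Chrdl2 protein at 4 µg/mL for 1 h at 4 C; score merges 667 nm emission intensity with signal to noise over three replicate slides.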 The note with it: fluorescence 635 nm, higher = more signal.
Assay [8] concerns the target Concanavalin-A (Canavalia ensiformis) (UniProt P02866). Nature of the assay: compounds binding concanavalin A lectin – biochemical, small-molecule microarray, Alexa647 label, 635 nm, artefact control for SMM control protein annotation, primary screen (AID 1127).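 Note: z combines 667 nm emission intensity with signal-to-noise across three replicate slides.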 The note with it: ConA-A647 binding fluorescence, higher = more signal.
A short description of assay [9]: compounds binding Alexa647 anti-His antibody – biochemical, small-molecule microarray, 635 nm fluorescence, artefact control for SMM control protein annotation, primary screen (AID 1128).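 Note: score merges feature fluorescence with signal-to-noise for each printed compound spot.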 The note with it: higher = more signal.
In assay [10] the test system is Human papillomavirus type 1a E7 protein (residues 1-88). Nature of the assay: HPV1a E7 small-molecule binders, primary screen, biochemical, small-molecule microarray, residues 1-88, 635 nm (AID 1129). The note with it: small-molecule microarray binding, fluorescence 635 nm; higher = more signal.
The target in assay [11] is Focal adhesion kinase 1 (Homo sapiens) (UniProt Q05397). Nature of the assay: PTK2 protein binding on printed compound slides – biochemical, small-molecule microarray, 635/667 nm fluorescence, BSA, DTT, primary screen (AID 1130).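 Note: composite of spot emission at 667 nm and signal to noise over triplicate slides.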 The note with it: 635 nm fluorescence, higher = more signal.
Assay [12] deals with Fibrinogen (Alexa647-labelled). Nature of the assay: Alexa647-fibrinogen binding to printed small molecules – biochemical, small-molecule microarray, 635/667 nm fluorescence, artefact control for SMM control-protein annotation, profiling panel (AID 1131).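 Note: z-score merges 667 nm fluorescence with per-spot signal-to-noise over triplicate slides.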 The note with it: fibrinogen-A647 binding fluorescence, higher = more signal.
The target in assay [13] is Follistatin (Homo sapiens) (UniProt P19883). Nature of the assay: FST protein binding to printed compounds – biochemical, small-molecule microarray, 635/667 nm fluorescence, primary screen (AID 1132). The note with it: 635 nm fluorescence, higher = more signal.
Assay [14] addresses Fibroblast growth factor 2 (Homo sapiens) (UniProt P09038). Nature of the assay: basic fibroblast growth factor binding to printed compounds – biochemical, small-molecule microarray, 635/667 nm fluorescence, primary screen (AID 1133). The note with it: FGF2, fluorescence 635/667, higher = more signal.
The nature of assay [15]: JC-1 mitochondrial potential readout, lung cancer cells – cell-based, A549, JC-1 fluorescence, basal, 24 h, 100 nL, profiling panel (AID 1138).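 Note: A549 lung adenocarcinoma cells under basal conditions with no added stimulus; test concentration not given here.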 The note with it: higher = more signal.
A further assay concerns Lefty1. Nature of the assay: Lefty1 protein binding to printed compounds – biochemical, small-molecule microarray, 635/667 nm fluorescence, primary screen (AID 1139). Particulars: fluorescence 635/667, higher = more signal.
The test system of assay [16] is wheat germ agglutinin (Triticum aestivum), Alexa647-labelled. Nature of the assay: Alexa647-WGA lectin binding to printed small molecules – biochemical, small-molecule microarray, 635/667 nm fluorescence, artefact control for SMM control-protein annotation, profiling panel (AID 1140).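 Note: score merges 667 nm feature emission with signal to noise over triplicate slides.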 Particulars: WGA-A647 binding, 635 nm fluorescence, higher = more signal.
The target of assay [17] is Luciferin 4-monooxygenase (Photinus pyralis) (UniProt P08659). Nature of the assay: inhibition of purified Photinus pyralis luciferase – biochemical, luminescence, purified enzyme, 2006 set, primary screen (AID 1141).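 Note: cell-free assay with purified firefly luciferase at 100 ng per well in PBS; test concentration not given here.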 The note with it: purified firefly luciferase, SteadyGlo luminescence, 30 min; higher = more signal, called active from +8 up or from −8 down.

Structures are written as SMILES. Calls of active or inactive are those of the source.

Chain of Luciferin 4-monooxygenase (Photinus pyralis) (P08659 whole entry, looked up): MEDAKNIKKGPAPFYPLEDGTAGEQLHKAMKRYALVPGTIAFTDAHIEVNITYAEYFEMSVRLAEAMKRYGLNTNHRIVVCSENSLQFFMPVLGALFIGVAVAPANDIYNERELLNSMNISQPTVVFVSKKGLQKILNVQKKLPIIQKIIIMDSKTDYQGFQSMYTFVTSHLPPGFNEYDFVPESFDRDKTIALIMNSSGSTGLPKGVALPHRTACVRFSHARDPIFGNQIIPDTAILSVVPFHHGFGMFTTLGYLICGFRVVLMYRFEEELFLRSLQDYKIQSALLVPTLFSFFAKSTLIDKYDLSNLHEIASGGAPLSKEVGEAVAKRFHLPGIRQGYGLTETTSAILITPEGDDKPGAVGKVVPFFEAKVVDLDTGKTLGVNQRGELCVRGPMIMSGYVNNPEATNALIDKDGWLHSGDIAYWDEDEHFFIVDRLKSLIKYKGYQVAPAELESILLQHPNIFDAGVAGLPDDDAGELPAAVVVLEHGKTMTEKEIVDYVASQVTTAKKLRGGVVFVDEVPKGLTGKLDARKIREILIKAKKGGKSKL
Chain of Albumin (Bos taurus) (P02769 whole entry, looked up): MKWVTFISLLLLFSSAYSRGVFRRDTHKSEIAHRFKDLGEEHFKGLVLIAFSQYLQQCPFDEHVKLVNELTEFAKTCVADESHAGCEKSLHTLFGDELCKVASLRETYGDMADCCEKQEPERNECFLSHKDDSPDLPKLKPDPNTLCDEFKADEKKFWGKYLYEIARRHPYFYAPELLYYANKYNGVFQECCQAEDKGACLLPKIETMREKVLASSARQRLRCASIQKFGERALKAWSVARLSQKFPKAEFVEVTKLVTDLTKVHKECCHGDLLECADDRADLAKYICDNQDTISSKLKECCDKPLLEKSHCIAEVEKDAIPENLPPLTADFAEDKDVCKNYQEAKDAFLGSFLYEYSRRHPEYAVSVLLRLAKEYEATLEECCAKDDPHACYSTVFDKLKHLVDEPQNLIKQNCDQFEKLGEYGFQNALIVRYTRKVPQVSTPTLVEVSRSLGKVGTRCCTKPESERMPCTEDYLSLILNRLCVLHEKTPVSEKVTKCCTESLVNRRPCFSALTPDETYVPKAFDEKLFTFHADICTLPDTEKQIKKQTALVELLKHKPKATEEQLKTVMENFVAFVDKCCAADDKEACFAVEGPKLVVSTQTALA
Chain of Focal adhesion kinase 1 (Homo sapiens) (Q05397 whole entry, looked up): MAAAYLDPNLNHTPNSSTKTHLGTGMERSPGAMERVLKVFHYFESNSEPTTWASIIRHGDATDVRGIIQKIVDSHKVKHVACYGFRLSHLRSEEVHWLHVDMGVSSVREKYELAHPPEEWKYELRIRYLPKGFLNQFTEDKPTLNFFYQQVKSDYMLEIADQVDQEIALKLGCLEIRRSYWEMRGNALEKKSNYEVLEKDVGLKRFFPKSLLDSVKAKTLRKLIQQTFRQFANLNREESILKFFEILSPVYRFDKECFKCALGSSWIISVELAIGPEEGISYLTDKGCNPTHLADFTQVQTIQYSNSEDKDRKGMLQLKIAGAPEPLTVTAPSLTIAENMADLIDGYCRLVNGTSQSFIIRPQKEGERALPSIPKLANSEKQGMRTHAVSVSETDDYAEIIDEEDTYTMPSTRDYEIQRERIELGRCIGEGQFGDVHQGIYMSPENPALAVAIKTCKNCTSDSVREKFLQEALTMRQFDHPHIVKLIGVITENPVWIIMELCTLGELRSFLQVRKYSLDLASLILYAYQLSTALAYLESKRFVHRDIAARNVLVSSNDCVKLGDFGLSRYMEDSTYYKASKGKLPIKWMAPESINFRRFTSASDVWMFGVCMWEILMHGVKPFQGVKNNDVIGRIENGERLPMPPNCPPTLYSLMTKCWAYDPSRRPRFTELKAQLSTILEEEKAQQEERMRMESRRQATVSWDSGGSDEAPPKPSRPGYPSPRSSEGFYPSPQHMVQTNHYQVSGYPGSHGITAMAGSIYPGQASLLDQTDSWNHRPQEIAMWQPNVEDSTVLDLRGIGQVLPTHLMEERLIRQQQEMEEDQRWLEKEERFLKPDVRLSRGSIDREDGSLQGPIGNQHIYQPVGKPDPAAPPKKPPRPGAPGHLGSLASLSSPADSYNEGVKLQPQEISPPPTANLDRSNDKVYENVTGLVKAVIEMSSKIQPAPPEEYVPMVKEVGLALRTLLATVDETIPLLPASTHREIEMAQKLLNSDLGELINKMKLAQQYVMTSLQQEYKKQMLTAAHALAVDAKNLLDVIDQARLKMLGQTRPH
Chain of Follistatin (Homo sapiens) (P19883 whole entry, looked up): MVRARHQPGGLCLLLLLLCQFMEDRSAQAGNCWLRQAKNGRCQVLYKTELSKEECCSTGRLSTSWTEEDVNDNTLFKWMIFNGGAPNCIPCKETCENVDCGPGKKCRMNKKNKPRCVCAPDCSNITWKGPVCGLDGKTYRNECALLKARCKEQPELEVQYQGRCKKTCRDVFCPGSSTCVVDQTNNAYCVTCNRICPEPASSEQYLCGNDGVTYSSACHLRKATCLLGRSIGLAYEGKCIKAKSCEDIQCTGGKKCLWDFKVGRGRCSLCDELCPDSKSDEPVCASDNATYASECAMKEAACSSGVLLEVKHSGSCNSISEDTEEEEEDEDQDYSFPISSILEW
Chain of Concanavalin-A (Canavalia ensiformis) (P02866 whole entry, looked up): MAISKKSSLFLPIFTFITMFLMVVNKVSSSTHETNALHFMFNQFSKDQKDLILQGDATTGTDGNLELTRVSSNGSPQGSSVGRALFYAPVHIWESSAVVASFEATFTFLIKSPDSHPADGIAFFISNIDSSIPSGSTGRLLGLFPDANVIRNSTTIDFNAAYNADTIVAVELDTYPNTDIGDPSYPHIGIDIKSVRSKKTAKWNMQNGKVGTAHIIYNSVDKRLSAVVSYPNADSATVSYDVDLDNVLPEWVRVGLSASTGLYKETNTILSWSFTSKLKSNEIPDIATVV
Chain of Fibroblast growth factor 2 (Homo sapiens) (P09038 whole entry, looked up): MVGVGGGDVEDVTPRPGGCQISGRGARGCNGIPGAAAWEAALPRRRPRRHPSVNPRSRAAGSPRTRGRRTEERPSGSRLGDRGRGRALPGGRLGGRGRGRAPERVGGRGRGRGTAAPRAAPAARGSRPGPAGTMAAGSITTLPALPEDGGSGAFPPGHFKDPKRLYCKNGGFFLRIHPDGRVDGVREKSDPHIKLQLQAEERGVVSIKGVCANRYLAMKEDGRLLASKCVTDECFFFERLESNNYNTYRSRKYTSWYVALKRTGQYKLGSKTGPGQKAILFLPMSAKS

Consider `C=C(/C(=C/C[C@@H](OC(C)=O)c1ccc(OCCO)cc1)c1cc(C(=O)OC)ccc1OC)C(C)C`, for which the composite z-score in the assay with Albumin (Bos taurus) is 0.296; in [2], -0.0417; in assay [3] it was -0.127; in assay [4], 0.735; in [5], 0.303; in assay [6], 1.2. In addition, the composite z-score with Sam68 (KHDRBS1) is 0.938; in assay [7], -0.137; in assay [8], 0.697; in [9] it was 1.81; in assay [10], 0.999; in assay [11] it was 0.211. The composite z-score stood at 0.665 in assay [12]; 0.776 in assay [13]; 1.11 in assay [14]; 1.36 with Lefty1; 0.85 in [16]. Besides, the composite Z-score in assay [1] is 0.185 (inactive). Further, the z-score is 0.471 in assay [15] and -0.6 (inactive) in assay [17].

As for `COCCCNC(=O)[C@@]1(c2ccc([N+](=O)[O-])cc2)CC(=O)N(C(C)C)[C@@H]1c1ccc(CO)cc1`, the composite z-score in the assay with Albumin (Bos taurus) was 0.224; in [2], -0.424; in [3] it was -0.0282; in assay [4], 0.729; in assay [5] it was 0.198; in assay [6], 1.25. In addition, the composite z-score with Sam68 (KHDRBS1) was 0.353; in assay [7], 0.454; in assay [8], -1.5; in [9], -0.92; in [10], -0.085; in assay [11] it was 0.756. Besides, the composite z-score was -0.779 in assay [12]; 0.559 in assay [13]; 0.352 in assay [14]; -0.0938 in the assay with Lefty1; 0.174 in [16]. In addition, the composite Z-score in [1] was -0.786 (inactive). Further, the results for the z-score in assay [15] and in assay [17] were 0.296 and -0.985 (inactive), respectively.

Consider `NC(=O)[C@H]1[C@@H]2C(=O)O[C@@H](c3ccccc3)[C@@H](c3ccccc3)N2[C@@H](c2ccc(O)cc2)[C@]12C(=O)Nc1ccccc12`, for which the composite z-score in the assay with Albumin (Bos taurus) is 0.295; in [2] it was -0.307; in assay [3], -0.173; in assay [4] it was 0.769; in assay [5], -0.115; in assay [6], 0.0182. Moreover, the composite z-score was -0.783 with Sam68 (KHDRBS1); -1.22 in assay [7]; -0.411 in assay [8]; 0.53 in assay [9]; -0.189 in assay [10]; -0.91 in [11]. For the same molecule, the composite z-score in assay [12] was -1.61; in assay [13], -0.441; in [14] it was -0.943; with Lefty1 it was -0.502; in assay [16], -1.03. Besides, the composite Z-score in [1] was 0.355 (inactive). The z-score in assay [15] is -0.186; in [17], -0.794 (inactive).

For the molecule `CCOC(=O)C1=CCN(S(=O)(=O)c2ccc(C)cc2)C1c1ccccc1` (stereo not given), the composite z-score in the assay with Albumin (Bos taurus) is 1.02; in assay [2], 0.0836; in [3], -0.0607; in assay [4], 0.685; in assay [5], 1.69; in assay [6], 0.709. The composite z-score with Sam68 (KHDRBS1) came to 1.08; in assay [7], 0.132; in assay [8], 1.14; in assay [9], 0.843; in assay [10], 1.2; in assay [11], 0.656. Also, the composite z-score in [12] was found to be 0.609; in assay [13], 0.467; in [14], 0.835; in the assay on Lefty1, 0.0842; in assay [16], 0.652. The composite Z-score in [1] was 0.728 (inactive). Also, the z-score in [15] was 0.942; in assay [17], 1.75 (inactive).

With `CCOC(=O)C[C@H]1[C@H](OC(=O)c2cc3ccccc3oc2=O)[C@@H](NC(=O)c2ccc3ccccc3c2)c2cc(OCCCO)ccc2N1C(=O)Cc1ccc(OC)cc1`, the composite z-score was 0.684 with Albumin (Bos taurus); -0.0377 in [2]; -0.0131 in assay [3]; 0.265 in [4]; 1.69 in assay [5]; 0.241 in assay [6]. Besides, the composite z-score in the assay with Sam68 (KHDRBS1) was 0.692; in [7], 0.453; in assay [8] it was 0.69; in assay [9], -0.017; in assay [10], 0.743; in assay [11], 0.307. Besides, the composite z-score in [12] was found to be 0.932; in assay [13], 0.911; in [14] it was 0.518; in the assay with Lefty1 it was 0.631; in assay [16], 0.664. The composite Z-score in assay [1] was -0.0384 (inactive). The results for the z-score in [15] and in assay [17] were -0.167 and 0.842 (inactive), respectively.
